# ERK AVP inh: blocks ERK signaling stimulated by vasopressin; HEK293-V1b, vasopressin-stimulated pERK AlphaScreen; 72,000 tested, 0.99% active; Potency, µM (series often up to 57.5 µM), for the others: at the highest dose activity, negative = inhibition, hits mostly inhibitors; AID 995; further: nearly all actives have a fitted effect of over 55% in size
#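 HEK293 cells stably expressing V1b receptor, seeded overnight in 1% FBS, were treated with compounds for 30 min at 37C, then stimulated 5 min with 25 nM vasopressin; phospho-ERK read by AlphaScreen SureFire after lysis.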
# FLuc inh: blocks Photinus pyralis firefly luciferase activity; P08659; purified firefly luciferase, luminescence, 8 min; Potency, µM (series often up to 57.1 µM), for the others: top-dose activity change, negative = inhibition, actives largely listed as inhibitors; 72,000 tested, 2.2% active; AID 411; further: nearly all actives have a fitted effect of over 40% in size
#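 Luminescence read-out after 8 min at room temperature; enzyme reaction used luciferin plus 10 uM ATP (linear range) in imidazole buffer pH 7.2 with KCl, MgCl2, Tween 20 and BSA. Each sample was run as a titration.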
# DNA Pol III inh: blocks replication by bacterial DNA polymerase III holoenzyme. reconstituted DNA polymerase III holoenzyme replication, biochemical. Potency, µM (doses to about 57.1 µM), for inactives: at the top dose activity change, negative = inhibition. 71,000 tested, 0.25% active. AID 603
#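 Reconstituted *E. coli* holoenzyme (0.35 nM Pol III, 1 nM beta, 154 nM SSB, 2 nM primase) was preincubated with compound for 15 min at RT. Synthesis on 1.4 nM ssM13Gori ran 35 min, then was stopped with PicoGreen/EDTA and read as dsDNA fluorescence.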
# Bst PK mod: pyruvate kinase (B. stearothermophilus) modulation | Potency, µM | purified pyruvate kinase, luminescence ATP production; ribose 5-phosphate activator present at AC10 | 51,000 tested, 1.2% active | AID 361; in the data active means potency below about 11 µM; inconclusive means mostly about 12 µM to 25 µM;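 the screen sought inhibitors and activators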;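 further: scaled between full activation by ribose 5 phosphate and full inhibition by luteolin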
# ALOX15 inhib: 15-hLO (ALOX15) enzyme inhibition; Potency, µM (series often up to 57.1 µM), for the others: at the top dose activity change, negative = inhibition, hits mostly inhibitors; 74,000 tested, 1.4% active; purified 15hLO-1, xylenol orange hydroperoxide absorbance; AID 887; further: nearly all actives have a fitted effect of over 55% in size
#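 Quantitative HTS in 25 mM Hepes pH 7.5 containing 0.01% Triton X-100: human 15hLO-1 at 40 nM, arachidonic acid at 50 uM, 6 min turnover. Product quantified via ferrous oxidation/xylenol orange, 573:405 nm absorbance ratio.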
# Tau filament bind: binders of human tau filaments | P10636 | recombinant tau filaments, thioflavin S fluorescence, 15 h; filaments grown with octadecylsulfate alongside compound | AID 596 | 71,000 tested, 2% active | Potency, µM (top dose mostly 57.1 µM), for inactives: at the highest dose activity change, negative = inhibition;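 further: actives lower thioflavin S fluorescence by blocking filaments or displacing dye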
# Target sequence (P10636 whole entry, looked up): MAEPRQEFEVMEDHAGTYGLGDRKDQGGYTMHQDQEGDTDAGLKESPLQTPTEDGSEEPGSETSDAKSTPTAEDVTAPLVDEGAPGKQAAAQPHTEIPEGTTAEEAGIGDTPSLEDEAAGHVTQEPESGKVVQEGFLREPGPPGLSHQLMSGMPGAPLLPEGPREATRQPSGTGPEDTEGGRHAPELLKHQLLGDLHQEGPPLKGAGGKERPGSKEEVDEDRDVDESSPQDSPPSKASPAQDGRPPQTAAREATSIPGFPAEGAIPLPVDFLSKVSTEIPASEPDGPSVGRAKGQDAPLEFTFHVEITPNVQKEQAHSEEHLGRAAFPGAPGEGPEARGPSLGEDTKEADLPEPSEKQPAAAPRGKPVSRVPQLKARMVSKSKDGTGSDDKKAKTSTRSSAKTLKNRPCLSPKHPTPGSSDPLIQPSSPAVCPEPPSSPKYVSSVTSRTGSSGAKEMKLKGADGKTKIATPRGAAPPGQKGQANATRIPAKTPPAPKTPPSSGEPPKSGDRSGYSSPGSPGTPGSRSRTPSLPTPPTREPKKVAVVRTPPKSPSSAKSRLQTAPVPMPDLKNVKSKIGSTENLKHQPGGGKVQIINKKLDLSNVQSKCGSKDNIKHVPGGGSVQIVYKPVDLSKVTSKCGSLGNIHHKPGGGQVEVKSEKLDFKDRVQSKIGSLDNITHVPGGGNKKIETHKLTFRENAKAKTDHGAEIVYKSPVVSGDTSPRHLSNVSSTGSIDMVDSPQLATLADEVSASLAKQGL
#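 Thioflavine S fluorescence (ex 450, em 510 nm) reports filaments formed from 1 uM human tau plus 30 uM ODS over 15 h at 37 C (10 mM HEPES pH 7.4, 100 mM NaCl, 5 mM DTT); compounds displacing dye or blocking filaments lower signal.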
# Starred values were filed as active, the others as inactive; i = inactive; ? = inconclusive; · = not tested or not shown; ! = a repeat was not active; [ ] = another dose, or the depositor's remark. Shown are actives, neighbours in structure and some others; about 6% of the full set was active somewhere. Unless noted, the call rests on the fitted dose curve; in most records, active means well fitted curve in the direction sought with a large enough effect; inconclusive means small, poorly fitted or top-dose-only effect, or another doubt; inactive means no such curve, though single readings can be large; an effect the other way counts as inactive or inconclusive. Unless noted, on the % scale 0 is the no-effect control and ±100 the full control effect; potency means the concentration at half of the fitted maximal effect.
SMILES,ERK AVP inh,FLuc inh,DNA Pol III inh,Bst PK mod,ALOX15 inhib,Tau filament bind
CC(=O)N[C@H](Cc1c[nH]c2ccccc12)C(N)=O,7.6%,·,·,·,2.9%,·
COc1ncc2nc(-c3ccccc3)c(=O)n(C3CC3)c2n1,?,1.7%[11.4 µM],-11.8%,·,4.0%,1.6%
O=C(c1cccc(F)c1)N1CCC2(CC1)CN(C(c1ccccc1)c1ccccc1)C2,-26.6%,-5.3%[11.4 µM],-4.1%,·,-8.9%,-15.5%
N#Cc1cccc(-c2nc(NCCN3CCOCC3)c3ccccc3n2)c1,?,0.3%[2.29 µM],-4.7%,·,-1.3%,32.5%
CC(=O)Nc1ccc2nc(-c3ccccn3)[nH]c2c1,0.4%,12.6µM*,-8.0%,?,9.1%,-10.3%
CC(=O)c1ccccc1[N+](=O)[O-],12.8%,·,-3.3%,·,4.0%,3.5%
c1csc(CNc2nc(-c3ccc4c(c3)OCO4)nc3ccccc23)c1,?,-1.5%[2.29 µM],0.8%,·,?,259.6%
Cc1cccc(CN(C)CCc2ccccn2)c1,-15.7%,-2.2%,7.0%[11.4 µM],·,-7.1%[11.4 µM],24.1%[11.4 µM]
CCOC(=O)c1cc2occc2n1CCCN1C(=O)c2ccccc2C1=O,50.4%,-0.3%,5.4%,>57,-19.1%,15.8µM*
C/C=C\C1=C(CO)C(=O)C2O[C@]2(CC=C(C)C)C1=O (some centres not stated),8.7%[11.5 µM],0.6%[11.4 µM],·,·,-12.4%[11.4 µM],·
COC(=O)c1ccc(-c2nc3ccc(C)cc3o2)cc1,6.3%,?,-2.0%,3.31*,-1.9%,5.4%
CCOc1ccc(Nc2ncnc3c2cnn3-c2ccccc2)cc1,·,2.6%,-8.0%,·,-2.2%,33.2%
CCOC(=O)c1nn(-c2ccccc2)c(C(=O)OCC)c1N,-23.3%,-1.4%,-5.7%,>57,0.9%,4.8%
COc1cccc(-c2ccc3ncnc(N(C)Cc4ccco4)c3c2)c1,?,1.0%[2.29 µM],-7.0%,·,-22.5%,-0.7%
CC(=O)OC[C@@H]1O[C@H](C/C=N\O[C@@H](C)c2cn([C@H]3COC[C@H]3O)nn2)C=C[C@@H]1OC(C)=O,-3.8%[11.5 µM],0.9%[11.4 µM],·,·,8.2%[11.4 µM],·
COc1ccccc1CN(Cc1cc2cc(C)ccc2[nH]c1=O)Cc1nnnn1CC1CCCO1 (configuration not stated),-11.2%,-5.5%,-9.4%,>57,?,22.6%
O=[N+]([O-])c1cccc2c[nH]nc12,-9.2%,-0.9%,15.8µM*,·,-4.3%[25.6 µM],?
COC1=CC(=O)C[C@@H](C)[C@@]12Oc1c(Cl)c(OC)cc(OC)c1C2=O,·,0.2%[11.4 µM],-2.6%,·,·,?
O=C(Nc1ccc2c(c1)OCO2)C1CCCN1C(=O)OCc1ccccc1 (configuration not stated),-15.8%,-9.4%,-0.3%[11.4 µM],·,-5.6%[11.4 µM],3.0%[11.4 µM]
CC(C)NC(=O)N1CC2(CCN(C(=O)c3ccncc3)CC2)C1,-9.0%,1.7%[11.4 µM],-0.6%,·,10.3%,14.5%
CCN(CC)c1ccc(NC(=O)c2cncc(Br)c2)cc1,?,-25.0%,-2.5%,>57,-7.8%,20µM*
Cc1ccc(-c2nc3nc4ccccc4nc3n2Cc2ccco2)cc1,-5.5%,10µM*,-2.0%,i,?,15.8µM*
COc1cc(NC(=O)CN2c3cccc4cccc(c34)S2(=O)=O)cc(OC)c1OC,-20.2%,6.8%,-5.9%,0.808*,-7.4%,0.7%
CC(=O)N1[C@H](Cc2ccccc2)C=C[C@]1(C)C(=O)O,-4.0%,·,-0.4%,·,-2.5%,-11.3%
COc1cc2ccc(=O)oc2c(O)c1O,?,2.1%[11.4 µM],-7.6%,·,12.6µM*!,?
SMILES,ERK AVP inh,FLuc inh,DNA Pol III inh,Bst PK mod,ALOX15 inhib,Tau filament bind
N#Cc1cc2nc(O)c(O)nc2cc1[N+](=O)[O-],7.5%,0.4%,-4.5%,·,?,39.8µM*!
CN1C2CC(OC(=O)C(CO)c3ccccc3)C[C@@H]1[C@H]1OC21 (some centres not stated),4.6%,·,·,·,-3.2%,·
CN1CCc2cc3c(cc2C(=O)Cc2ccc4c(c2C1)OCO4)OCO3,7.9%,2.2%[11.4 µM],-5.2%,·,7.3%[25.6 µM],?
C=C[C@@]1(C)CC(=O)[C@@]2(O)[C@@]3(C)[C@H](O)CCC(C)(C)[C@@H]3[C@H](O)[C@H](OC(C)=O)[C@]2(C)O1,?,-0.6%,0.8%,·,-7.2%,-7.9%
CN(C)c1ccc(-c2cncnc2-n2ccnc2)cc1,15.8µM*,0.8%[2.29 µM],-5.8%,·,?,-16.4%
CN1C[C@H](C(=O)N[C@]2(C)O[C@@]3(O)[C@H]4CCCN4C(=O)[C@@H](Cc4ccccc4)N3C2=O)C[C@H]2c3cccc4[nH]cc(c34)C[C@@H]21,·,2.1%[11.4 µM],-5.3%,·,·,41.1%
C=CC[C@@H]1C=C[C@H](O/N=C2\c3cc(OC)ccc3O[C@H](c3cccc(OC)c3)[C@H]2O)[C@H](CO)O1,-10.0%[11.5 µM],0.0%[11.4 µM],·,·,0.1%[11.4 µM],·
O=C(Nc1ccc(Cl)cc1)Nc1ccccc1C(=O)NCc1ccco1,?,7.94µM*,7.4%,·,-8.0%,49.9%
CCCSc1nc(C)c(-c2csc(C(C#N)=C3CCCC3)n2)cc1C#N,9.5%,-0.5%,-1.9%,>57,?,15.8µM*
COc1ccccc1CN(Cc1cc2cc(C)ccc2[nH]c1=O)Cc1nnnn1Cc1ccco1,-21.0%,-15.9%,-7.6%,>57,7.94µM*,54.1%
COc1ccc2c(c1OC)C(=O)N(c1cccc(C)c1)C2,-20.0%,7.94µM*,-5.8%,?,-0.6%,3.8%
O=C(O)c1ccccc1NS(=O)(=O)c1cccc2cccnc12,-1.1%,-0.3%,5.1%,9.09*,-0.9%,-5.3%
COc1ccc(CC(=O)Nc2cccc(-c3nnc(-c4ccccc4)o3)c2)cc1OC,5.01µM*,-14.5%,-0.4%,i,-13.3%,i
CN(C)c1oc(-c2ccc(OCc3ccc(Cl)cc3)cc2)nc1C#N,-15.3%,1.0%,-2.7%,0.247*,-6.0%,23.3%
CCCOC(=O)Nc1ccc(N2CCCCC2)cc1,-18.6%,12.6µM*,-5.0%,i,-6.5%,-10.3%

# From PubChem
